Results reported in PubChem BioAssay AID376 (PDSP, 2006).
Values joined by “and” are separate entries in the source; they are usually repeats but may differ in a detail not shown here. Identical values can stand only once. Out of some 2,000 compounds screened, about 250 (12%) were called active. This excerpt belongs to a sample that is enriched for actives. Values without a mark were called inactive. Cut-off read from the data, not from the text of the source: active = hERG blockade below about -20% or above about 20%; inactive = in between.

Biological target: Voltage-gated inwardly rectifying potassium channel KCNH2 (Homo sapiens) (UniProt Q12809)
Sequence (Q12809 whole entry, looked up): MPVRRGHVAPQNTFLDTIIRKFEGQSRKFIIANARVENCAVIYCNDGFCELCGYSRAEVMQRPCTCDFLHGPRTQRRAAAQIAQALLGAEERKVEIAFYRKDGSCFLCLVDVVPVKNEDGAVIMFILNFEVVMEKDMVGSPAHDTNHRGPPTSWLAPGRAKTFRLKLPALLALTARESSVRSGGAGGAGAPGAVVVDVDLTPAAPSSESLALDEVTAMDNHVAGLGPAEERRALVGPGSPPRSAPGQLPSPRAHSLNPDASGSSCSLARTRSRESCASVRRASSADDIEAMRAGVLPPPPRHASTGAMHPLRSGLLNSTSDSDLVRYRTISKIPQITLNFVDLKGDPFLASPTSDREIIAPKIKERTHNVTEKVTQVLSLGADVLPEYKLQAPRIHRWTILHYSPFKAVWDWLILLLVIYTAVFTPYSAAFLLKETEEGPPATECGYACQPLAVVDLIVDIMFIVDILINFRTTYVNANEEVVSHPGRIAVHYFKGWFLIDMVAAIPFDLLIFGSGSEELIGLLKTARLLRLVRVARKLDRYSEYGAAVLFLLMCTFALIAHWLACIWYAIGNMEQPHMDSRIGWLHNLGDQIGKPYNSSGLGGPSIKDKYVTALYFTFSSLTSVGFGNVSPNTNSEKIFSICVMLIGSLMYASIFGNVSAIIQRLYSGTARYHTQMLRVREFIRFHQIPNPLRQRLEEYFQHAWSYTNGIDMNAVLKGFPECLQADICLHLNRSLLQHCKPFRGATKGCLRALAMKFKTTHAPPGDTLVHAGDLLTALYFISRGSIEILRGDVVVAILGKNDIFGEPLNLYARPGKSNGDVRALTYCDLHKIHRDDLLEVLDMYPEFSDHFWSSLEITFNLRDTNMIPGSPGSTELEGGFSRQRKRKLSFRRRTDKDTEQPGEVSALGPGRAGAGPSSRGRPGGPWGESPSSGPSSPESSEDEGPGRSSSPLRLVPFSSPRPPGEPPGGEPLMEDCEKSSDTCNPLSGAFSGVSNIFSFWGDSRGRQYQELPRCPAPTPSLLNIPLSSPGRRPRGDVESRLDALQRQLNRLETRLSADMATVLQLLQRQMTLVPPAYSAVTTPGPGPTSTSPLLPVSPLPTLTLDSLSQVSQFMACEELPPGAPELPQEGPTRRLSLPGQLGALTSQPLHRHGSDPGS
Experiment: modulators of KCNH2 ion channel function, cellular (AID 376);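 note: 0% = buffer alone and 100% = reference blocker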
Settings: hERG-expressing cells, channel activity single-concentration screen; concentration not given here

Structure (SMILES)	hERG blockade
O=C(CCN1CCCCC1)c1csc2ccccc12	6.4%
O=C1c2ccccc2C(=O)c2c1ccc(C(=O)O)c2-c1ccc2ccccc2c1	66.5% (active)
O=C(O)COc1c(Cl)cc(Cl)c2cccnc12	-8.13%
C[N+]1(C(CO)Cc2c[nH]c3ccccc23)Cc2ccccc2C1 (stereo unspecified)	1.67%
CCn1c2ccccc2c2nnc(NCCCO)nc21	-5.84%
Oc1c(Br)cc(Br)cc1CN(Cc1cc(Br)cc(Br)c1O)C1CCCCC1	-7.44%
O=C(O)C12CC3(C(=O)O)CC(C(=O)O)(CC(C(=O)O)(C1)C3=O)C2=O	-1.77%
c1ccc(-c2nnn(CCN3CCCCC3)n2)cc1	-7.12%
NS(=O)(=O)c1cc(C(=O)O)c(O)c2ccccc12	2.98%
CN1CC(c2ccccc2)C(O)(C2(c3ccccc3)CN(C)CC(c3ccccc3)C2=O)C(c2ccccc2)C1 (stereo unspecified)	20.8% (active)
O=C(O)CCNCC(=O)O	2.22%
NC(CNO)C(=O)O (stereo unspecified)	-10.6%
c1ccc(CCN2CCN=C2Cc2ccccc2)cc1	11.4%
NS(=O)(=O)c1ccc(N=Nc2cc3ccccc3c(C(=O)O)c2O)cc1	33.3% (active)
CC(C)C(N)(C(=O)O)c1ccccc1 (stereo unspecified)	-5.81%
NCCCc1ccc2oc3ccccc3c2c1	29.2% (active)
CCC(CS(=O)(=O)O)[N+](=O)[O-] (stereo unspecified)	1.33%
Cc1c(O)c(Br)c(C)c(O)c1Br (tested in a mixture with another compound)	12.5%
Nc1nc(-c2cc(-c3cccc4ccccc34)nc(N)n2)cc(-c2cccc3ccccc23)n1	3.59%
NC(CSc1nc2ccccn2c1[N+](=O)[O-])C(=O)O (stereo unspecified)	-1.31%
Oc1c(Cl)cc(CN(Cc2cc(Cl)c(O)c(Cl)c2)C2CCCCC2)cc1Cl	1.49%
CCCC1c2c(ccc3ccccc23)Oc2ccc3ccccc3c21	16.8%

Structure (SMILES)	hERG blockade
O=C1CSC2(CCN(CCCN3c4ccccc4Sc4ccc(Cl)cc43)CC2)N1	10.1%
NC(=O)NOCC1NC(=O)NC1=O (stereo unspecified)	-12%
c1cncc(CSc2ncnc3nc[nH]c23)c1	-11.9%
CC1=C(CCC(C)CO)OC2CC3C4CCC5CC(O)CCC5(C)C4CC(=O)C3(C)C12 (stereo unspecified)	-6.35%
OC(c1cc(C23CC4CCC2CC(C4)C3)nc2c(Cl)cc(Cl)cc12)C1CCCCN1 (stereo unspecified)	-0.23%
Clc1ccc2c(N3CCC(CCC4CCN(c5ncnc6cc(Cl)ccc56)CC4)CC3)ncnc2c1	-8.41%
O=C1c2ccccc2C(=O)c2c(NC3CCCCC3)ccc(Nc3ccc(S(=O)(=O)O)cc3)c21	16.1%
O=C1c2ccccc2-c2cc([N+](=O)[O-])c([N+](=O)[O-])cc21	77.8% (active)
O=C(O)CSc1ccn(Cc2ccccc2)c1	-5.01%
Cc1cc(N)c2cc(NC(=O)Nc3ccc4nc(C)cc(N)c4c3)ccc2n1	1.21%
COc1nc(N)nc2c1ncn2C1CC(O)C(CO)O1 (stereo unspecified)	12%
O=C(O)CCCCn1cnc2c(=S)nc[nH]c21	6.53%
O=C(O)CCCc1ccc2ccc3ccccc3c2c1	8.7%
CN(Cc1cc(Br)cc(Br)c1O)Cc1c(O)ccc2ccccc12	16%
O=C(O)C1CC=CCC1C(=O)Nc1cccc(O)c1 (stereo unspecified)	7.36%
CC12CCC(=O)C=C1CCC1C2C(O)CC2(C)C(c3csc(-c4ccccc4)n3)CCC12 (stereo unspecified)	-6.87%
O=C(O)CSc1ccccc1C(=O)O	-2.77%
CCCCn1cnc2c(SC)ncnc21	-28.3% (active)
COc1ccc(CC(O)CN2CCOCC2)cc1 (stereo unspecified)	-3.36%
Cc1nc2ccccc2nc1-c1ccc(N=[N+]([O-])c2ccc(-c3nc4ccccc4nc3C)cc2)cc1	1.15%
NCCSS(=O)(=O)CCN	3.89%
Oc1cc(O)c2c(c1)OC(c1ccc(O)c(O)c1)C(O)C2c1c(O)cc(O)c2c1OC(c1ccc(O)c(O)c1)C(O)C2 (stereo unspecified)	10.6%

Structure (SMILES)	hERG blockade
N=C(N)SCc1ccc(Cl)cc1Cl (tested in a mixture with another compound)	30.7% (active)
OCCSCc1ccccc1	-16.1%
CC(=O)C1(N=Nc2ccc(S(N)(=O)=O)cc2)CCOC1=O (stereo unspecified)	-10.6%
O=C(O)CC1(CC(=O)O)Nc2ccccc2SC1=O	-18.2%
O=CNc1ncn[nH]1	-3.79%
CCN(CC)COC(=S)S	-4.52%
O=C1c2ccccc2C(=O)N1CCCSc1ccccc1	23.2% (active)
CC(CC(N)C(=O)O)C(=O)O (stereo unspecified)	1.62%
N=Nc1c(OC(=O)Nc2cccc(Cl)c2)[nH]c2ccccc12	1.43%
O=C1c2ccccc2-c2ccc(N(Cc3ccc(Br)cc3)Cc3ccc(Br)cc3)cc21	15.9%
O=C(O)c1cc(-c2ccc3cc4c(cc3c2)OCO4)nc2ccccc12	17.2%
O=c1[nH]c2[nH]c(=S)[nH]c(=S)c2[nH]1	33.1% (active)
O=C(O)C(Br)C(Br)c1ccccc1[N+](=O)[O-] (stereo unspecified)	-1.11%
NC(=O)CC=CCC(N)=O	1.92%
Clc1ccccc1NN(Cc1ccccn1)c1ccccc1Cl	7.97%
OCC1OC(n2cnc3c(SCc4ccccc4)ncnc32)C(O)C1O (stereo unspecified)	22.8% (active)
CC(=O)Nc1ccc2c(c1)C(=Cc1ccc([N+](C)(C)C)cc1)c1ccccc1-2	24.7% (active)
C[N+]1(CC[N+]2(C)CCCC2c2cccnc2)CCCC1c1cccnc1 (stereo unspecified)	23.3% (active)
NC(Cc1ccnnc1)C(=O)O (stereo unspecified)	-0.431%
O=C(O)CC(=Cc1ccco1)C(=O)O	-9.17%
NC(=O)N=C(N)NC(=O)c1ccccc1	-1.06%
Oc1cccnc1CN1CCCCC1	-6.51%

Structure (SMILES)	hERG blockade
S=c1nc[nH]c2c1ncn2Cc1ccco1	-15.9%
Cn1c(=O)c2[nH]c(CCCCc3nc4c([nH]3)c(=O)n(C)c(=S)n4C)nc2n(C)c1=S	-1.88%
O=C(O)C(Cc1c[nH]c2ccccc12)C(=O)NO (stereo unspecified)	-0.439%
Cn1cnc([N+](=O)[O-])c1Sc1nc(N)nc2c1ncn2Cc1ccccc1	37% (active)
OCC(O)C(O)C(O)C(O)c1nc2ccc(Cl)cc2[nH]1 (stereo unspecified)	3.95%
CC(CCC(=O)O)(c1cc(Br)c(O)c(Br)c1)c1cc(Br)c(O)c(Br)c1	5.39%
O=C(O)c1nc2nc(Cl)c(Cl)nc2[nH]1	6.64%
O=C(O)CCC(C(=O)O)N1C(=O)C2C3CCC(C3)C2C1=O (stereo unspecified)	7.54%
CSc1nnnc2ccccc12	8.81%
CCOc1ccccc1Nc1ccc(N)cc1S(=O)(=O)O	0.163%
N=C(N)SCCc1ccccn1	-2.29% and 1.24%
Nc1cc2c(nc3c4ccccc4c(N)cc3[n+]2-c2cccc3ccccc23)c2ccccc12 (tested in a mixture with another compound)	51.9% (active)
CC(CN(C)C)C(=O)c1ccccc1C(=O)O (stereo unspecified)	0.354%
O=C(O)CC(CC(=O)O)C(=O)O	15.6%
O=C1C=C(Nc2nc(C(=O)O)cc(=O)[nH]2)c2ccccc2C1=O	2.16%
NS(=O)(=O)c1ccc(N=Nc2c(O)c(C(=O)O)cc3ccccc23)cc1	22.9% (active)
NC(=S)NN=Cc1c[nH]c2ccccc12	9.72%
Cc1c2cc[n+](CCN3CCCCC3)cc2c(C)c2c1[nH]c1ccc(O)cc12	26.1% (active)
COc1ccc(N(CC(=O)O)N=O)cc1	1.49%
CC12CCC(O)CC1=CCC1C2CCC2(C)C1CCC2N(CCO)CCO (stereo unspecified)	-0.272%
CC1(C)N=C(N)N=C(N)N1c1cccc(OCc2cccc(N)c2)c1	4.96%
c1ccc2sc(SCN(C3CCCCC3)C3CCCCC3)nc2c1	12.7%

Structure (SMILES)	hERG blockade
CC(C)(C)C1CCC2(CC1)CCN(CCCN1CCOCC1)CC2	36.7% (active)
CC(=O)NC(Cc1ccc(O)cc1)C(=O)O (stereo unspecified)	-8.5%
N=C(N)SCCSC(=N)N	9.63%
CC(=NS(=O)(=O)c1ccc(Cl)c(Cl)c1)OCC(C)(C)C	21.3% (active)
O=C(O)CC(=Cc1ccccc1)C(=O)O	-18.3%
COc1ccc(-c2csc3c2-n2cccc2C3=O)cc1	22.6% (active)
N=C(N)SCC(=O)O	11%
CCc1ccc2c(c1)N(CC(C)CN(C)C)c1ccccc1S2 (stereo unspecified)	25.4% (active)
CC(=NNc1ccc2ccccc2n1)c1ccccc1O	8.91%
O=C1C2=C(Nc3cc([N+](=O)[O-])ccc3N2)OC1c1c[nH]c2ccc(COc3ccccc3)cc12 (stereo unspecified)	4.4%
C=C(C)CN(CC#N)CC(=C)C	-3.17%
O=C(O)c1cccc(N=Nc2c(S(=O)(=O)O)ccc3c2C(=O)c2ccccc2C3=O)c1O	6.27%
CC(=O)Nc1ccc2c(c1)C(=Nc1ccc(C(=O)O)cc1)c1ccccc1-2	19.5%
O=C(O)C1CCN(Cc2oc(CO)cc(=O)c2O)C1 (stereo unspecified)	3.01%
COc1ccc2c(c1)N(CCC1CCCCN1C)c1ccccc1S2 (stereo unspecified)	59.1% (active)
Cc1ccc(S(=O)(=O)N=Nc2c(O)[nH]c3cc(O)c(C(=O)O)cc23)cc1	-2.22%
N=C1C=CC(=C(c2ccc(N)cc2)c2ccc(N)cc2)C=C1	9.77%
Nc1ncnc2c1nc(-c1ccccc1)n2C1OC(CO)C(O)C1O (stereo unspecified)	-5.56%
